Percent Effect data for 39 molecules are collected here from ChEMBL document CHEMBL3988442, “University of Dundee, Small-Polar-MMV Screening Library” (2021).

The target of this experiment is T1, Proteasome subunit beta (Trypanosoma cruzi) (UniProt O96673).
T1 sequence (whole entry): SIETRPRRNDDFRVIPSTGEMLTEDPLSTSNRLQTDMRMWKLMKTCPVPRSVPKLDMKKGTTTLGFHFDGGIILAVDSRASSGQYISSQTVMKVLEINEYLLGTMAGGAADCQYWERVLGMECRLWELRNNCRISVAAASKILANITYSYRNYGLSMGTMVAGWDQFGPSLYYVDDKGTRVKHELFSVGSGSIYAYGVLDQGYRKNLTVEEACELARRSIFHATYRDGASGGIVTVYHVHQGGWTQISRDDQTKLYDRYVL
Kind of experiment: Trypanosoma cruzi proteasome chymotrypsin-like activity (TcProtChymo) assay. In kind it is functional. Details: scale not given: in the data most compounds retested in dose-response had high values. The note with it: 9.37 µM.
Consider `CCn1nc(C)c(CNC(=O)c2cn(CC3CCCO3)nn2)c1C` (centres undefined), for which the Percent Effect came out at 2.27%.

As for `CN1CCCc2cc(CNC(=O)c3ccc(NC4CC4)nc3)ccc21`, the Percent Effect was found to be 0.515%.

With `Cc1ccc(CNC2CCCc3c2cnn3C)s1` (centres undefined), the Percent Effect stood at 17.1%. In the case of `Cc1nc(CN2CCN(CC(=O)Nc3c(C)cccc3C)CC2)no1`, the Percent Effect amounted to 15%. The result for `CC(=O)N1CCC(C(=O)c2cc(C)cnc2N)CC1` reads 7.67%; that for `CC(=O)N1C[C@H](NC(=O)c2cscn2)[C@@H]2OCCC[C@@H]21`, 23.2%.

For the molecule `NC(=O)COc1ccc(CNCc2ccc(F)cc2F)cc1`, the Percent Effect stood at 8.42%. The result for `CCCNC(=O)CN1CCN(Cc2csc(C(C)(C)C)n2)CC1` reads -7.62%. The result for `CCN1CC2(CCNCC2)COc2ccccc2S1(=O)=O` reads 13.1%; that for `Cc1ccccc1CSc1nc(N)cc(N2CC[C@@H](O)C2)n1`, 11.4%; that for `O=C1CC2(CCN(CCO)CC2)CN1Cc1cc(F)cc(F)c1`, 11.2%. Consider `O=C(c1csc(-c2cccs2)n1)N1CCCC1Cn1cccn1` (centres undefined), for which the Percent Effect was -4.99%. The result for `CS(=O)(=O)N1CCC(Oc2ccc(C(=O)N3CCSCC3)cc2Cl)CC1` reads 3.86%. The same measure for `CCc1nnc2n1CCN(Cc1csc(-c3cnn(C)c3)n1)C2`: 18.6%; for `CN(C)C(=O)CNC(=O)c1ccc(Cl)cc1F`: 13.7%; for `Fc1ccc(-c2cnc(CN3CCCC3Cn3cccn3)o2)cc1` (centres undefined): 12.7%. As to `Cc1cccnc1NCCNC(=O)[C@H]1CNC[C@@H](C(=O)N2CCCC2)C1`, the Percent Effect stood at 10.5%.

Consider `Cc1cnc(NC(=O)c2ccc(-n3ncc(C#N)c3N)cc2)s1`, for which the Percent Effect amounted to 5.49%.

In the case of `NCc1cnn(-c2ccccc2C(=O)NCCCn2ccnc2)c1`, the Percent Effect stood at 0.312%. The result for `CN(Cc1cnn(C)c1)C(=O)NC1CCN(Cc2ccccn2)CC1` reads 4.22%. The same measure for `CC(C)C(NC(=O)NCC1(CO)CC1)c1nnc2n1CCC2` (centres undefined): 11.2%. The same measure for `COc1ccccc1CN(C)c1nccc(-c2cn(C)nc2C)n1`: 16%; for `COc1ccc(CNC(=O)Nc2cccnc2N2CCCC2)cc1O`: 1.62%. Take `Cn1ncc2c1CN(Cc1cccnc1)CC2COCC1CC1` (centres undefined): the Percent Effect stood at 12.6%. Regarding `COc1ccc(OC)c(CNCCc2cc(F)cc3c2OCOC3)c1`, the Percent Effect was 7.19%. As for `CS(=O)(=O)NCCCN1CCCC1c1ccccc1` (centres undefined), the Percent Effect came to 3.03%. The same measure for `CN1CCOC(CNCc2cccc(OCC(F)(F)F)c2)C1` (centres undefined): -6.31%; for `Cc1cnn(CCNCc2csc(-c3cccs3)n2)c1`: 13.7%. The result for `CCn1cnnc1CNC(=O)NC(C)c1cccs1` (centres undefined) reads 3.38%; that for `CC(C)Nc1nc(N2CCOCC2)nc2c1CN(CC(=O)N(C)C)CC2`, -5.37%; that for `O=C(NCCCO)C1CC(=O)N(c2n[nH]c3cccc(F)c23)C1` (centres undefined), 10.5%.

Consider `Cn1cc(CN2C[C@@H]3COC[C@@H](C(=O)N4CCCCO4)[C@@H]3C2)cn1`, for which the Percent Effect is 8.19%. The same measure for `O=C1CC(c2ccccc2)c2snc(C(=O)O)c2N1` (centres undefined): 29.4%; for `CCc1nc(C(=O)N2CCCC2)nn1-c1ccccc1Cl`: 2.62%.

As to `Cc1ccc(Nc2nccc(C3CN(CC(N)=O)C3)n2)nc1`, the Percent Effect came to 17.2%.

As to `O=C(NCCCn1cccn1)N1CCCC1c1ccncc1` (centres undefined), the Percent Effect was 15.3%.

Regarding `CCC1CN(CC(=O)Nc2sccc2C#N)CCO1` (centres undefined), the Percent Effect came out at 8.19%. The same measure for `CCc1n[nH]c(C2CN(C(=O)c3cnc[nH]3)CCO2)n1` (centres undefined): 9.62%; for `O=C(NCC1CCCO1)c1c(-n2cnnn2)sc2c1CCC2` (centres undefined): 17.6%.
